From the OligoGym collection

What follows are sequences tested against C2orf57 (assay: pooled miR-30 sensor sort-seq; sequence = guide strand). Settings: shRNA.
Note: reference of the scale not given here.

| Sequence | sensor-assay potency score (higher = more potent) |
| --- | --- |
| TTCTCCTCAGCAGACTTGGTGG | -0.95 |
| AACAACTGCACTCTTGTCTTTG | -0.961 |
| TTCTGGAACAACTGCACTCTTG | -1.11 |
| TGACATCTTGTCTTTACCCAGG | -0.635 |

The sequences below were run against C2orf70 in the same assay as above. Settings: shRNA.

| Sequence | sensor-assay potency score (higher = more potent) |
| --- | --- |
| TTGAACTCGGTCAGTAGGGTGC | -0.0549 |
| TTGATAGTACTTCCGATGCTGC | -0.858 |
| TTGTCTTGATAGTACTTCCGAT | -0.575 |
| TACTTGAGGGTGGTGGTGCCGT | -0.758 |
| TTGGTGGAGAAGATGGTGGGGA | 0.218 |
| TGTCTTGATAGTACTTCCGATG | -1.09 |
| TAGGTCTTCAGGTTCTCGGGGG | 0.319 |
| TAAAAGGTGCCACTTCTTCTTT | -0.951 |
| TAGTCTTAAAAGGTGCCACTTC | -0.307 |
| TAGAAATTCGTAAGCTCTGTGG | -0.326 |
| TAGCAGTCTCTCTTTTTCCGCT | -0.538 |
| TTCGTAAGCTCTGTGGAGCGAT | -0.412 |
